Records with an inconclusive call do not appear. The source made the active and inactive calls. Unless noted, calls follow the shape of the dose curve; as a rule, active = well fitted curve in the direction sought with a large enough effect in the repeat runs; inconclusive = weak or mixed curves; inactive = no such curve, though single readings can be large; an effect the other way counts as inactive or inconclusive.
How the values were obtained:
[1] = qHTS assay to identify small molecule HDAC inhibitors (AID 1259364); also: top concentration of the series differs between compounds; % is scaled to controls: 0 for no effect and ±100 for the full control effect; nearly all actives have a fitted effect of over 45% in size
How it was run: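 Wild-type HCT-116 cells, plated overnight at 37 C, exposed to compounds 2 hr at 37 C; luminogenic HDAC-Glo substrate then added 30 min at room temperature. Luminescence reports relative endogenous class I/II HDAC activity.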

[2] = qHTS assay to identify small molecule HDAC inhibitors - cell viability counter screen (AID 1259365); also: series mostly up to about 92 µM; % is scaled to controls: 0 for no effect and ±100 for the full control effect; nearly all actives have a fitted effect of over 50% in size
How it was run: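 Wild-type HCT-116 cells, 1,500/well, cultured overnight, then compound-treated 2 h at 37 C. Viability measured as ATP luminescence with CellTiter-Glo after 30 min at room temperature.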

[3] = qHTS assay to identify small molecule agonists of the sonic hedgehog signaling (Shh) pathway - cell viability counter screen (AID 1259366); also: % is scaled to controls: 0 for no effect and ±100 for the full control effect; nearly all actives have a fitted effect of over 50% in size
How it was run: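 NIH/3T3-derived Gli1-Luc reporter cells, 2,000 per well, received compound after 4 h and were treated about 23 h at 37C. Viability measured in the same wells by CellTiter-Fluor fluorescence after 1 h.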

[4] = qHTS assay to identify small molecule antagonists of the sonic hedgehog signaling (Shh) pathway - cell viability counter screen (AID 1259367); also: % is scaled to controls: 0 for no effect and ±100 for the full control effect; nearly all actives have a fitted effect of over 55% in size
How it was run: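 Cells: 3T3 Gli1-Luc, 2,000/well, 4 hr pre-incubation. Compounds in DMSO, then conditioned medium. Incubation 24 hr, 37C, 5% CO2. CellTiter-Fluor at 23 hr, 1 hr, fluorescence.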

[5] = qHTS assay to identify small molecule agonists of the sonic hedgehog signaling (Shh) pathway (AID 1259368; calls by dose curve;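 also: NIH/3T3-derived 3T3Gli1-Luc cells carrying a stable Gli1-driven firefly luciferase reporter; series mostly up to about 92 µM; % is scaled to controls: 0 for no effect and ±100 for the full control effect; nearly all actives have a fitted effect of over 15% in size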)
How it was run: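 NIH/3T3-derived 3T3Gli1-Luc cells with stably integrated Gli1-driven firefly luciferase, 2,000 cells/well, compounds added after 4 hr. Incubated 24 hr at 37C, 5% CO2; luminescence read after 30 min with luciferase reagent at room temperature.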

[6] = qHTS assay to identify small molecule antagonists of the sonic hedgehog signaling (Shh) pathway (AID 1259369; calls by dose curve; also: % is scaled to controls: 0 for no effect and ±100 for the full control effect; nearly all actives have a fitted effect of over 45% in size)
How it was run: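 NIH/3T3-derived Gli1-Luc reporter cells plated 4 h, dosed with compound, then stimulated with conditioned medium for 24 h at 37 C. Firefly luciferase luminescence read after 30 min with detection reagent at room temperature.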

[7] = qHTS assay to identify small molecule agonists of the androgen receptor (AR) signaling pathway in the presence of an antagonist - cell viability counter screen (AID 1259379);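 also: MDA-kb2 human breast cancer cells carrying an MMTV luciferase reporter; series mostly up to about 92 µM; % is scaled to controls: 0 for no effect and ±100 for the full control effect; nearly all actives have a fitted effect of over 25% in size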
How it was run: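 MDA-kb2 cells (MMTV-luciferase, AR/GR), 3,000/well, 5 h attachment, then 3.0 µM nilutamide (final) and compounds at 15 concentrations. Viability by CellTiter-Fluor fluorescence after 16 h at 37 °C, 0% CO2, in the reporter wells.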

[8] = qHTS assay to identify small molecule agonists of the estrogen receptor beta (ER-beta) signaling pathway - cell viability counter screen (AID 1259380); also: % is scaled to controls: 0 for no effect and ±100 for the full control effect; nearly all actives have a fitted effect of over 30% in size
How it was run: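 ER-beta-UAS-bla HEK293T cells in medium with 2% charcoal-stripped FBS, pre-incubated 6 hr, then treated 16 hr at 37C. Cytotoxicity read in the same wells by CellTiter-Glo luminescence after 30 min at room temperature.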

[9] = qHTS assay to identify small molecule antagonists of the estrogen receptor beta (ER-beta) signaling pathway - cell viability counter screen (AID 1259382);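 also: HEK293T cells carrying ER-beta-UAS-bla reporter stimulated with estradiol; series mostly up to about 92 µM; % is scaled to controls: 0 for no effect and ±100 for the full control effect; nearly all actives have a fitted effect of over 55% in size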
How it was run: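 ER-beta-UAS-bla HEK293T cells in 2% charcoal-stripped FBS medium, treated with compound plus 1 nM 17-beta-estradiol for 16 h at 37C. Viability read by CellTiter-Glo luminescence after 30 min at room temperature in the same wells.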

[10] = target: Estrogen receptor (Homo sapiens) (UniProt P03372); test: qHTS assay to identify small molecule agonists of the estrogen receptor alpha (ER-alpha) signaling pathway in the presence of an antagonist (AID 1259383; calls by dose curve; also: top concentration of the series differs between compounds; % is scaled to controls: 0 for no effect and ±100 for the full control effect; nearly all actives have a fitted effect of over 15% in size)
How it was run: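 VM7Luc4E2 cells express endogenous full-length ER-alpha with an ERE-luciferase reporter and were hormone-deprived for 5 days. Compounds at 15 concentrations were added with 10.0nM ICI-182,780 for 22hr at 37C. Luminescence was read with ONE-Glo.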

[11] = target: Thyrotropin receptor (Homo sapiens) (UniProt P16473); test: qHTS assay to identify small molecule antagonists of the thyroid stimulating hormone receptor (TSHR) signaling pathway (AID 1259385; calls by dose curve; also: % is scaled to controls: 0 for no effect and ±100 for the full control effect; nearly all actives have a fitted effect of over 20% in size)
How it was run: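 Antagonist mode: compound-treated TSHR-expressing HEK293 cells were stimulated with 1.5 ng/mL TSH (final) in presence of Ro20-1724 for 30 min at RT. HTRF cAMP detection after 1 h; each compound tested at 15 concentrations, triplicate.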

[12] = qHTS assay to identify small molecule agonists of the estrogen receptor alpha (ER-alpha) signaling pathway in the presence of an antagonist - cell viability counter screen (AID 1259386);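 also: series mostly up to about 92 µM; cells exposed to compounds for 22 h at 37 °C before the viability read; % is scaled to controls: 0 for no effect and ±100 for the full control effect; nearly all actives have a fitted effect of over 30% in size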
How it was run: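 Cell viability in VM7Luc4E2 cells (endogenous full-length ER-alpha) measured by CellTiter-Fluor fluorescence in the same wells as the luciferase screen. Cells pre-cultured 5 days in charcoal-stripped serum, then treated 22 h with compounds at 15 concentrations plus 10.0nM ICI-182,780.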

[13] = target: Progesterone receptor (Homo sapiens) (UniProt P06401); test: qHTS assay to identify small molecule agonists of the progesterone receptor (PR) signaling pathway (AID 1346784; calls by dose curve; also: % is scaled to controls: 0 for no effect and ±100 for the full control effect; nearly all actives have a fitted effect of over 30% in size)
How it was run: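 PR-UAS-bla HEK 293T cells (beta-lactamase reporter under UAS) in 2% charcoal-stripped FBS, dosed with 23 nL compound after 6 hr, incubated 16hr at 37C. LiveBLAzer B/G FRET substrate added, fluorescence read after 2 hours.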

[14] = qHTS assay to identify small molecule antagonists of the progesterone receptor (PR) signaling pathway - cell viability counter screen (AID 1346798); also: series mostly up to about 92 µM; % is scaled to controls: 0 for no effect and ±100 for the full control effect; nearly all actives have a fitted effect of over 50% in size
How it was run: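 PR-UAS-bla HEK293T cells, 3,000/well in 2% charcoal-stripped FBS medium, dosed with compounds plus R5020 agonist and incubated 16 h at 37C. Viability then measured in the same wells by CellTiter-Glo luminescence after 30 min at RT.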

[15] = qHTS assay to identify small molecule antagonists of the TGF-beta/Smad signaling pathway - cell viability counter screen (AID 1346824); also: % is scaled to controls: 0 for no effect and ±100 for the full control effect; nearly all actives have a fitted effect of over 50% in size
How it was run: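 Cytotoxicity counter-screen run in the same wells as the beta-lactamase Smad reporter read: CellTiter-Glo luminescence after 30 min at room temperature. HEK 293T SBE-bla cells had 5 hr compound exposure at 37 C with TGF-beta1 (0.25 ng/mL stock).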

[16] = qHTS assay to identify small molecule agonists of the progesterone receptor (PR) signaling pathway - cell viability counter screen (AID 1346799; calls by dose curve; also: % is scaled to controls: 0 for no effect and ±100 for the full control effect; nearly all actives have a fitted effect of over 45% in size)
How it was run: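 Counter screen in the PR-UAS-bla HEK293T wells (2% charcoal-stripped FBS, 16 h compound exposure at 37 C) after the bla read. CellTiter-Glo added, 30 min at room temperature, luminescence read as cell viability.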

[17] = qHTS assay to identify small molecule agonists or antagonists of the thyroid stimulating hormone receptor (TSHR) signaling pathway - wild type cell line counter screen (AID 1259384; calls by dose curve; also: % is scaled to controls: 0 for no effect and ±100 for the full control effect)
How it was run: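 Counter screen in untransfected Hek293: compounds (15-point titration, triplicate) plus phosphodiesterase inhibitor Ro20-1724 added after 18 h plating; 30 min RT. Intracellular cAMP via competitive d2/cryptate immunoassay, 1 h incubation.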

[18] = target: Progesterone receptor (Homo sapiens) (UniProt P06401); test: qHTS assay to identify small molecule antagonists of the progesterone receptor (PR) signaling pathway (AID 1346795; active = well fitted inhibition curve with a large enough effect in the signal ratio in the repeat runs, not every such curve was filed as active; the % refers to the signal ratio; also: % is scaled to controls: 0 for no effect and ±100 for the full control effect)
How it was run: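 PR-UAS-bla HEK293T cells with beta-lactamase reporter under UAS control, in 2% charcoal-stripped FBS, treated with compounds plus 1 nM promegestone (R5020, final) for 16 hr at 37C. Read-out: FRET beta-lactamase substrate fluorescence after 2 hr at room temperature.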

[19] = target: Estrogen receptor beta (Homo sapiens) (UniProt Q92731); test: qHTS assay to identify small molecule agonists of the estrogen receptor beta (ER-beta) signaling pathway (AID 1259377; active = well fitted activation curve with a large enough effect in the signal ratio in the repeat runs, not every such curve was filed as active; the % refers to the signal ratio; also: potency is read from the fitted curve at half-maximal effect)
How it was run: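 ER-beta-UAS-bla HEK293T cells in medium with 2% charcoal-stripped FBS were exposed to compounds for 16 h at 37C. Beta-lactamase reporter activity was read as fluorescence after 2 h with LiveBLAzer B/G FRET substrate at room temperature.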

Sequence of Thyrotropin receptor (Homo sapiens) (P16473 whole entry, looked up): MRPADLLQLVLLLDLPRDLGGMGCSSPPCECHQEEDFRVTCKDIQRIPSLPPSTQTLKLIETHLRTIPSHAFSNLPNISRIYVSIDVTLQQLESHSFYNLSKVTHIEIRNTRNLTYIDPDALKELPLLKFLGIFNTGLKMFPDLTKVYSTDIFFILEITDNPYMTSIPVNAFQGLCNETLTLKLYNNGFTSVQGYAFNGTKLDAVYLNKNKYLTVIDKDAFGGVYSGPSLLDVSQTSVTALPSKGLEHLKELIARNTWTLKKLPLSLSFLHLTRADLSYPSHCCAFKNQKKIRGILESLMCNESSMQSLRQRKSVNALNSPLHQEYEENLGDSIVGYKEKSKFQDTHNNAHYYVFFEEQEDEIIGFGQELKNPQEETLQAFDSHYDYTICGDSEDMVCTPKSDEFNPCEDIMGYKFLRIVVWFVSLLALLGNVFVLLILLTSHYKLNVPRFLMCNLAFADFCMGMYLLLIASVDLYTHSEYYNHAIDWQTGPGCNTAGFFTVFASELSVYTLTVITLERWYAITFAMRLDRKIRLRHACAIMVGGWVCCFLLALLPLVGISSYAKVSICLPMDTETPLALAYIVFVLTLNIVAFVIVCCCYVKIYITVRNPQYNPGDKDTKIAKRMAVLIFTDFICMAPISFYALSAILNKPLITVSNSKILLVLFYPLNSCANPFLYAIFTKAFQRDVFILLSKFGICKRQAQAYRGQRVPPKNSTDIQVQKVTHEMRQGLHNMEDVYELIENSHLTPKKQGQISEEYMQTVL
Sequence of Estrogen receptor (Homo sapiens) (P03372 whole entry, looked up): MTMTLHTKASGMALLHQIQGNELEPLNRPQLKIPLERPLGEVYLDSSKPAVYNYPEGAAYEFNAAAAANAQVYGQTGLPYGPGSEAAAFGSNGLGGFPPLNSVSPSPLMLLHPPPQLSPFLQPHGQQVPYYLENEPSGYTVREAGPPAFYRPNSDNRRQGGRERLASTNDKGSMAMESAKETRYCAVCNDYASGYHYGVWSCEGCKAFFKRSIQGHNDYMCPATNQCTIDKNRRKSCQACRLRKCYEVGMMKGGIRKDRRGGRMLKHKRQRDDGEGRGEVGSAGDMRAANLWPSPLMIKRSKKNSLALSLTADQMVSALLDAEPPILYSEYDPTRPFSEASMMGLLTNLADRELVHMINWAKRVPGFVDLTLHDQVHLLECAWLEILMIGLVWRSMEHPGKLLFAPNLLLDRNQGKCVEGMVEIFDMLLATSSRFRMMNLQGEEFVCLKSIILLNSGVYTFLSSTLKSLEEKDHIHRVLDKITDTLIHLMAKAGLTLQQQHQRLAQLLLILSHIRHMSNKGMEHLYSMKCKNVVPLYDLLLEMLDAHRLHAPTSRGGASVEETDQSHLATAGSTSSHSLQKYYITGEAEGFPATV
Sequence of Progesterone receptor (Homo sapiens) (P06401 whole entry, looked up): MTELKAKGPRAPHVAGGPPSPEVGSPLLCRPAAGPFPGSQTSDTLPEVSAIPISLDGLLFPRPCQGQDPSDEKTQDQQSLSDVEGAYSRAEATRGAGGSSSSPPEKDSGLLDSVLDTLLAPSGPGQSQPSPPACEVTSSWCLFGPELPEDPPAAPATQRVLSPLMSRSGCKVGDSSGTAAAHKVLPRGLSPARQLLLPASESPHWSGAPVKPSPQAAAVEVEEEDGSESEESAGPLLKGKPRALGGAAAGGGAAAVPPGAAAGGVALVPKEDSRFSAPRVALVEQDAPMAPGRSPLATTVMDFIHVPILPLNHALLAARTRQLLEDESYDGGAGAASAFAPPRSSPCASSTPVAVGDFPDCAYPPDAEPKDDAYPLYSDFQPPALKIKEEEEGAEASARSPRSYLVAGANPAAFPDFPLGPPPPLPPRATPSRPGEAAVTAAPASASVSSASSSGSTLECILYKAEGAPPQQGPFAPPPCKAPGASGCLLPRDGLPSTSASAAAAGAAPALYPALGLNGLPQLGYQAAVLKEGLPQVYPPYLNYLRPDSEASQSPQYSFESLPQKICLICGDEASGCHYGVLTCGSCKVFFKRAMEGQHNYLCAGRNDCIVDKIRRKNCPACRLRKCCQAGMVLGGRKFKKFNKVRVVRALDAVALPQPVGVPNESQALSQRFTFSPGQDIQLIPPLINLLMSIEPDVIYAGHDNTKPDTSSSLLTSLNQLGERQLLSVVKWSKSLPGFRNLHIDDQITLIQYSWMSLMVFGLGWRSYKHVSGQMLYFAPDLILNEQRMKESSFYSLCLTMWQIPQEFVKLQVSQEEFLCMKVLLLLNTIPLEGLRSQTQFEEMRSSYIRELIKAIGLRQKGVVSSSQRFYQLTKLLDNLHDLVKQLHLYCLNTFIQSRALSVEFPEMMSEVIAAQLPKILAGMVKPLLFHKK
Sequence of Estrogen receptor beta (Homo sapiens) (Q92731 whole entry, looked up): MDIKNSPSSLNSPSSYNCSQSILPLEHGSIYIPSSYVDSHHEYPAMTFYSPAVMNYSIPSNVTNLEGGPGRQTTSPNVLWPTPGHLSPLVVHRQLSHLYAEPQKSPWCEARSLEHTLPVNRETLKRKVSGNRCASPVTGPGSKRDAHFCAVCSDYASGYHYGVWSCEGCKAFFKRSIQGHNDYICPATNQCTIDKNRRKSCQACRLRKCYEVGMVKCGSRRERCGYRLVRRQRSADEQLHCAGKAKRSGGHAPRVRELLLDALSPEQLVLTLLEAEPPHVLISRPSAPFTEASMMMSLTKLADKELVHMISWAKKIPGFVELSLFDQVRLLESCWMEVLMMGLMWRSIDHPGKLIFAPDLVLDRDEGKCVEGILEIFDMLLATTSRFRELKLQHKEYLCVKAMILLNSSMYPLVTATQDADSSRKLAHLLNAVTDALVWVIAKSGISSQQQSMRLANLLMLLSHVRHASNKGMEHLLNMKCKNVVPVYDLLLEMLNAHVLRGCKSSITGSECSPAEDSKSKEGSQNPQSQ

CCN(CCO)c1cccc(C)c1
inactive: Potency [1] | outcome [2] | Potency [3] | Potency [4] | outcome [5] | Potency [6] | Potency [7] | outcome [8] | outcome [9] | outcome [10] | outcome [11] | Potency [12] | Potency [13] | Potency [14] | outcome [15]

CC(=O)OCC(=O)[C@@]1(O)[C@H](OC(C)=O)C[C@H]2[C@@H]3CCC4=CC(=O)C=C[C@]4(C)[C@@]3(F)[C@@H](O)C[C@@]21C
inactive: Potency [1] | outcome [2] | Potency [3] | Potency [4] | outcome [5] | Potency [6] | Potency [7] | outcome [8] | outcome [9] | outcome [10] | Potency [12] | Potency [13] | Potency [14] | Potency [16] | outcome [15]

C=CCCCCCCCCCCC
inactive: activity change, negative = inhibition [1] 4.91% [at 8.39 µM] | activity change, negative = cytotoxicity [2] 4.34% [at 8.39 µM] | viability change, negative = cytotoxic [3] 3.1% [at 8.39 µM] | viability change, negative = cytotoxic [4] 2.53% [at 8.39 µM] | activity change [5] 0.0597% [at 8.39 µM] | activity change, negative = inhibition [6] -3.37% [at 8.39 µM] | activity change, negative = cytotoxicity [7] 0.376% [at 8.39 µM] | activity change, negative = cytotoxicity [8] -6.43% [at 8.39 µM] | activity change, negative = cytotoxicity [9] 4.44% [at 8.39 µM] | activation [10] 0.334% [at 8.39 µM] | cAMP activity change [17] 1.9% [at 8.39 µM] | activity change, negative = inhibition [11] 3.13% [at 8.39 µM] | activity change, negative = cytotoxicity [12] -2.37% [at 8.39 µM] | activation [13] -0.805% [at 8.39 µM] | activity change, negative = inhibition [18] 5.07% [at 8.39 µM] | activity change, negative = cytotoxicity [14] -5.87% [at 8.39 µM] | activity change, negative = cytotoxicity [16] -1.19% [at 8.39 µM] | viability change, negative = cytotoxic [15] 12.5% [at 6.97 µM]

Nc1ccc(/C=C/c2ccc(N)cc2S(=O)(=O)O)c(S(=O)(=O)O)c1
inactive: activity change, negative = inhibition [1] 6.62% [at 0.349 µM] | activity change, negative = cytotoxicity [2] 0.175% [at 0.349 µM] | viability change, negative = cytotoxic [3] 0.832% [at 0.349 µM] | viability change, negative = cytotoxic [4] 1.69% [at 0.349 µM] | activity change [5] -0.943% [at 0.349 µM] | activity change, negative = inhibition [6] 1.08% [at 0.349 µM] | activity change, negative = cytotoxicity [7] 1.1% [at 0.35 µM] | activity change, negative = cytotoxicity [8] 1.15% [at 0.349 µM] | activity change, negative = cytotoxicity [9] 6.78% [at 0.349 µM] | activation [10] 0.0248% [at 0.349 µM] | activity change, negative = cytotoxicity [12] 0.0708% [at 0.349 µM] | activation [13] 0.0887% [at 0.349 µM] | activity change, negative = inhibition [18] 3.92% [at 0.348 µM] | activity change, negative = cytotoxicity [14] 0.087% [at 0.348 µM] | activity change, negative = cytotoxicity [16] -4.84% [at 0.349 µM]

NC(=O)C1(N2CCCCC2)CCN(CCCC(=O)c2ccc(F)cc2)CC1
inactive: Potency [1] | outcome [2] | Potency [3] | Potency [4] | outcome [5] | Potency [6] | Potency [7] | outcome [8] | outcome [9] | outcome [10] | outcome [17] | outcome [11] | Potency [12] | Potency [13] | Potency [18] | Potency [14] | Potency [16] | outcome [15]

C=C[Si](C)(C)O[Si](C)(C)C=C
inactive: Potency [1] | outcome [2] | Potency [3] | Potency [4] | outcome [5] | Potency [6] | Potency [7] | outcome [8] | outcome [9] | outcome [10] | outcome [11] | Potency [12] | Potency [13] | Potency [18] | Potency [14] | outcome [15]

COc1cc2c3cc1Oc1cc(ccc1O)C[C@@H]1c4c(cc(OC)c(O)c4Oc4ccc(cc4)C[C@@H]3N(C)CC2)CC[N+]1(C)C
active: Potency [19] 26.6 µM
inactive: Potency [1] | outcome [2] | Potency [3] | Potency [4] | outcome [5] | Potency [6] | Potency [7] | outcome [8] | outcome [9] | outcome [17] | outcome [11] | Potency [12] | Potency [13] | Potency [18] | Potency [14] | Potency [16]
